# MCF10A rereplic: A quantitative high throughput screen for small molecules that induce DNA re-replication in MCF 10a normal breast cells; Potency, µM (titrated, usually from 46.1 µM), for the others: top-dose activity, positive = re-replication, hits mostly activators; 2.9% of 350,000 active; MCF 10A DNA re-replication, Hoechst nuclear intensity, 48 h; further: potency means the concentration at half of the fitted maximal effect; % of control where 0% means no effect; nearly all actives have a fitted effect of over 50% in size
# Giardia killer: Small Molecules that selectively kill Giardia lamblia: qHTS | Giardia lamblia trophozoite viability | activity change, % at 7.66 µM, hits read low | 0.15% of 340,000 active; in the data active means activity change below about -80%; inconclusive means between about -30% and that limit;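 further: parasites exposed to compound for two days anaerobically before the ATP read; on the % scale 0 is the no-effect control and ±100 the full control effect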
#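 Each well holds 100 Giardia trophozoites and compound. After two days (48 hrs) at 37 deg C in anaerobic conditions, ATP is quantified by luminescence.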
# KB-3-1 cytotox: qHTS assay for MDR1-selective chemotherapeutics: Primary screen using the parental adenocarcinoma cell KB-3-1; Potency, µM (titrated, usually from 46.1 µM), most hits filed as cytotoxic; KB-3-1 viability, CellTiter-Glo ATP luminescence, 72 h; 1.4% of 400,000 active; further: potency means the concentration at half of the fitted maximal effect; on the % scale 0 is the no-effect control and ±100 the full control effect; nearly all actives have a fitted effect of over 60% in size
#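 Here the drug-naive KB-3-1 line serves as comparator for MDR sub-line selectivity; cells received compound titrations, 72 h at 37 °C, then CellTiter-Glo readout.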
# KB-V1 cytotox: qHTS assay for MDR1-selective chemotherapeutics: Primary screen using the drug-selected MDR subline cells KB-V1; 3.4% of 400,000 active; Potency, µM (highest dose often 46.1 µM), usual class: cytotoxic; AID 1347076, 2019; KB-V1 MDR cells viability, CellTiter-Glo, 72 h; further: potency means the concentration at half of the fitted maximal effect; on the % scale 0 is the no-effect control and ±100 the full control effect; nearly all actives have a fitted effect of over 60% in size
#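 Compound-treated KB-V1 multidrug-resistant cells, 72 h, 37 degrees C; viability by CellTiter-Glo. Fitted qHTS curves give the values.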
# ASM inhibitor: Inhibitors of Secretory Acid Sphingomyelinase (S-ASM): qHTS. Sphingomyelin phosphodiesterase (Homo sapiens), P17405. placental ASM, HMU-PC fluorogenic substrate, 60 min. AID 504937, 2011. 0.006% of 340,000 active. Potency, µM (titrated, usually from 57.5 µM), without a hit: at the highest dose activity change, negative = inhibition, hits mostly inhibitors; further: potency means the concentration at half of the fitted maximal effect
# Target sequence (P17405 47-631 limits assumed): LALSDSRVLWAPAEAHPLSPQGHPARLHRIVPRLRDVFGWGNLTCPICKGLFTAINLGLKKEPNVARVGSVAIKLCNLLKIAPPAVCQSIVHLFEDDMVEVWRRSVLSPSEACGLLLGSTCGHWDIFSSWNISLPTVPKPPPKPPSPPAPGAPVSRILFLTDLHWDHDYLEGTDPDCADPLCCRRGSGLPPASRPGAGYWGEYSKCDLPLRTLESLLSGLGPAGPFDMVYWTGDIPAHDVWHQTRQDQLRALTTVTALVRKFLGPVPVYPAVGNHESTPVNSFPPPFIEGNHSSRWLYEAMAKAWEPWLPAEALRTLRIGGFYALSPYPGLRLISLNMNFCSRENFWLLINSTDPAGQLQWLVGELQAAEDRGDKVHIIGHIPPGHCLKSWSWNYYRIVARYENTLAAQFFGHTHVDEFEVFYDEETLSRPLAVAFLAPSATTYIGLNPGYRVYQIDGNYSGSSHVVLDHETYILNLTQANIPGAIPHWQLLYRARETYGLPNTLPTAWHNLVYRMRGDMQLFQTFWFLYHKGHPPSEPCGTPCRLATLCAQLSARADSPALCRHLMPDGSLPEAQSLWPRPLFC
#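 Steps: dispense placental human ASM, pin compound, wait 10 min at room temperature, add HMU-PC0 substrate at 9 uM final, incubate 60 min at 37 °C, add stop solution raising pH to 10, read fluorescence.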
# SW480 rerep: A quantitative high throughput screen for small molecules that induce DNA re-replication in SW480 colon adenocarcinoma cells; Potency, µM (highest dose often 46.1 µM), for inactives: at the top dose re-replication activation, most hits filed as activators; 1.8% of 340,000 active; AID 624297, 2012; SW480 DNA re-replication, Hoechst DNA content imaging, 48 h; further: potency means the concentration at half of the fitted maximal effect; % of control where 0% means no effect; nearly all actives have a fitted effect of over 55% in size
#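 SW480 cells exposed to compounds for 48 hr at 37 C, 5% CO2, then Hoechst-stained 40 min. Nuclear DNA content imaged by fluorescence scanning (405 nm excitation, 500-530 nm emission); re-replication scored as increased high-intensity nuclei.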
# * hit, by the source's call; i = inactive; ? = inconclusive; / = not tested or not shown; ! = not active in a repeat; [ ] = remark or other dose. Shown are actives, neighbours in structure and some others; about 6.9% of the full set was active somewhere. Unless noted, the call rests on the fitted dose curve; in most records, active means well fitted curve in the direction sought with a large enough effect; inconclusive means small, poorly fitted or top-dose-only effect, or another doubt; inactive means no such curve, though single readings can be large; an effect the other way counts as inactive or inconclusive.
SMILES,MCF10A rereplic,Giardia killer,KB-3-1 cytotox,KB-V1 cytotox,ASM inhibitor,SW480 rerep
O=C(O)CCC(=O)Nc1nnc(C(F)(F)F)s1,-0.9%,-17.1,i,?,3.1%,-3.4%
COC(=O)c1ccccc1NC1=C/C(=N\S(=O)(=O)c2cccs2)c2ccccc2C1=O,18.4µM*,8.2,?,18.4µM*!,-2.1%,4.61µM*
Clc1ccc(CSc2ncn(-c3ccccc3)n2)cc1,5.6%,6.3,i,20.6µM*,-5.4%,-14.5%
Cc1cc(C)n(-c2nc3ccccc3nc2N2CCN(C(=O)c3ccc(Cl)cc3)CC2)n1,1.84µM*,2.9,i,i,150.5%,20.6µM*
Cc1c(C(=O)O)sc2nc(/C=C/c3ccccc3OC(F)F)[nH]c(=O)c12,25.9µM*,-10.1,i,i,297.7%,23.1µM*
Cc1ccc(S(=O)(=O)CCC(=O)N(C)C2CCCCC2)cc1,-4.5%,11.2,i,i,1.0%,-11.7%
CCOc1ccc(CCNC(=O)CSc2nnnn2-c2ccc(C)cc2C)cc1OCC,/,/,i,?,/,/
O=C(OCn1ncc(Br)c(Br)c1=O)c1ccccc1Cl,7.94µM*,4.0,18.4µM*,5.8µM*,-2.2%,5.62µM*
CC1(C)CC(=O)c2sc(NC(=O)c3cccs3)nc2C1,16.6%,-95.7*,?,?,-3.3%,-5.3%
Cc1c([N+](=O)[O-])cnc2ccccc12,/,/,i,i,/,/
CN1CCCC1CCNc1ccc2c(=O)c3ccccc3oc2c1 (centres undefined),18.4µM*,-23.7,i,i,i,?
O=C(O)c1cc(N=Nc2c(O)ccc3ccccc23)cc(C(=O)O)c1,-2.7%,-1.6,i,i,11.3%,-7.3%
O=C(Nc1ccccc1)NC1(C(=O)N2CCN(c3ncccn3)CC2)CCCCC1,-3.3%,-1.1,i,i,-0.4%,-2.4%
COCCNc1oc(/C=C/c2ccccc2)nc1C#N,14.9%,7.8,i,i,i,1.0%
COc1ccc(C2c3ccc4ccccc4c3Oc3ncn(CCN4CCOCC4)c(=N)c32)cc1OC (centres undefined),0.1%,14.7,i,i,-10.9%,-2.6%
CC(=O)Oc1ccc(N2C(=O)C3C4C=CC(CC4)C3C2=O)cc1[N+](=O)[O-] (centres undefined),6.7%,12.6,i,i,1.7%,-1.0%
CCOC(=O)c1[nH]c2ccccc2c1NC(=O)c1ccc(S(=O)(=O)N(C)C)cc1,1.8%,-20.3,i,i,-3.5%,-0.4%
CCOc1ccccc1NC(=O)CSc1nc2ccccc2nc1N1CCCC1,14.6µM*,-7.1,i,i,57.9%,?
CCN(Cc1ccccc1)C(c1cc2cc(C)ccc2[nH]c1=O)c1nnnn1CCOC (centres undefined),0.7%,1.6,?,16.4µM*,0.1%,2.8%
Cc1cccc(OCC(=O)Nc2c(C)ccc3nsnc23)c1C,/,/,i,?,/,/
O=C(COc1ccccc1)N/N=C/c1ccc([N+](=O)[O-])o1,8.8%,-96.9*,14.6µM*,i,3.2%,-2.2%
CCOc1ccc(-c2cn3ccccc3n2)cc1[N+](=O)[O-],20.6µM*,-24.4,i,?,-1.0%,?
CC1(C)C2CCC1(C)C(NC(=O)COC(=O)c1ccc(S(C)(=O)=O)c([N+](=O)[O-])c1)C2 (centres undefined),/,-3.4,?,?,/,/
CC1(C)CC(=O)c2sc(NS(=O)(=O)c3ccc(Br)cc3)nc2C1,0.581µM*,5.1,i,i,8.4%,-31.0%
CCOCCc1nnc(N)s1,8.2µM*,4.1,i,i,2.1%,14.6µM*
SMILES,MCF10A rereplic,Giardia killer,KB-3-1 cytotox,KB-V1 cytotox,ASM inhibitor,SW480 rerep
CCOc1ccc(-n2c(=O)c3sc4ccccc4c3n(Cc3ccc(F)cc3)c2=O)cc1,/,/,i,i,/,/
O=C(O)C1CCC(=O)N1Cc1ccc(F)cc1 (centres undefined),16.4µM*,-3.9,i,i,2.9%,10.4%
O=C(c1cccc([N+](=O)[O-])c1)N1CCN(C/C=C/c2ccccc2)CC1,1.7%,4.4,i,?,-0.4%,-0.8%
N#CCCn1cc(/C=C2\NC(=S)N(c3ccccc3)C2=O)c(-c2ccc(-c3ccccc3)cc2)n1,5.8µM*,-4.1,?,i,2.5%,?
Cc1ccccc1Nc1nc(N)nc(CSc2nc3ccccc3c(=O)n2C)n1,?,-16.4,i,16.4µM*,-7.3%,9.3%
CC[C@@H]1C(c2cccc(Cl)c2)=NN(c2ccc(Br)cc2)[C@H]1C(=O)N1CCOC1=O,1.3µM*,-13.7,i,i,i,10.3µM*
COc1cccc(-c2ccc3ncnc(NCc4ccc5c(c4)OCO5)c3c2)c1,16.4µM*,?,i,i,-10.7%,-30.6%[9.22 µM]
COc1ccc(NC(=O)CSCC(=O)N(C)Cc2ccc(Cl)c(Cl)c2)cc1,25.1%,-2.9,i,i,-10.9%,0.6%
CC(C)CCNc1nc(-c2ccco2)c2c(c1C#N)CCCC2,7.31µM*,-18.3,i,i,i,?
Cc1cc2c(cc(C(=O)OCC(=O)NCc3ccco3)n2C)s1,?,-0.9,5.8µM*,3.66µM*,-0.4%,10.3µM*
COCCNc1oc(/C=C/c2cccs2)nc1S(=O)(=O)c1ccccc1,/,/,i,?,/,/
Cc1ccc2nc(NC(=O)c3nc(SCc4ccccc4C)ncc3Cl)sc2c1,/,/,i,i,/,/
CCN1CCN(CCNC(=O)c2ccc(/C=C3\Sc4ccccc4N(Cc4ccccc4F)C3=O)cc2)CC1,13µM*,21.7,i,?,7.6%,18.4µM*
O=S(=O)(NCc1ccco1)c1ccc(S(=O)(=O)N2CCCCC2)cc1,5.5%,4.6,i,16.4µM*,0.2%,1.4%
COc1cc(OC)c(N(C)C(=O)c2cc3c(s2)-c2ccccc2OC3)cc1Cl,/,/,i,i,/,/
O=C(COc1cccc(Cl)c1)N/N=C\c1cc2ccccc2nc1Cl,?,1.3,i,?,94.1%,-0.1%
COc1ccc(C(=O)Nc2ccc(S(=O)(=O)N3CCc4ccccc43)cc2)cc1,?,5.0,2.91µM*,2.59µM*,-7.1%,6.5%

# Compound activity from PubChem BioAssay.
